Source: PubChem (National Center for Advancing Translational Sciences (NCATS))
BAZ2B block – qHTS Assay for Inhibitors of BAZ2B; AID 504333, 2011; AlphaScreen BAZ2B-H3K14Ac peptide displacement; Potency, µM (series often up to 114 µM), actives largely listed as inhibitors; Bromodomain adjacent to zinc finger domain protein 2B (Homo sapiens), Q9UIF8; 4.4% of 360,000 active; note: nearly all actives have a fitted effect of over 60% in size
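Complex of BAZ2B and biotin-H3K14Ac (50 nM apiece) forms over 30 min at RT, then faces library compounds up to 110 uM for another 30 min; AlphaScreen beads added, 20 min dark incubation, luminescence read.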
HP1b chromo inh – HTS for Inhibitors of HP1-beta Chromodomain Interactions with Methylated Histone Tails | AID 540317, 2011 | Chromobox protein homolog 1 (Homo sapiens), P83916 | 0.56% of 390,000 active | AlphaScreen HP1-beta / biotin-H3K9me3 peptide binding | Potency, µM (top dose mostly 114 µM), hits mostly inhibitors; note: nearly all actives have a fitted effect of over 70% in size
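HP1-beta protein (50 nM final) preincubated 30 min at room temperature with biotinylated H3(1-18)K9me3 peptide (50 nM) in PBS pH 7.4, 0.01% Tween-20, then compound added for 30 min. AlphaScreen streptavidin donor/nickel chelate acceptor beads (10 ug/mL final), 30 min dark, luminescence read.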
PI5P4K alpha inh – qHTS for Inhibitors of phosphatidylinositol 5-phosphate 4-kinase (PI5P4K); max response, %; PI5P4Kalpha enzyme, ADP-Glo luminescence, 60 min; hits give low values; 1.2% of 330,000 active; active = max response of -50% or lower; inconclusive = between -30% and -50%; inactive = -30% or higher; note: value at the top dose of about 77 µM
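Reactions run in 0.038 M HEPES pH 7.4, 0.28 mM EGTA, 0.1% CHAPS and 5% DMSO, with PI5P4Kalpha, substrate, compound and 5 microM ATP final, one hour at room temperature. Readout is ADP-Glo luminescence.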
JMJD2A Tudor inh – qHTS Assay for Inhibitors of JMJD2A-Tudor Domain; Lysine-specific demethylase 4A (Homo sapiens), O75164; AlphaScreen JMJD2A-Tudor / H3K4me3 peptide binding; Potency, µM (doses to about 114 µM), actives largely listed as inhibitors; 4.4% of 390,000 active; AID 504339, 2011; note: nearly all actives have a fitted effect of over 50% in size
Target sequence (O75164 whole entry, looked up, the tested form may be a part): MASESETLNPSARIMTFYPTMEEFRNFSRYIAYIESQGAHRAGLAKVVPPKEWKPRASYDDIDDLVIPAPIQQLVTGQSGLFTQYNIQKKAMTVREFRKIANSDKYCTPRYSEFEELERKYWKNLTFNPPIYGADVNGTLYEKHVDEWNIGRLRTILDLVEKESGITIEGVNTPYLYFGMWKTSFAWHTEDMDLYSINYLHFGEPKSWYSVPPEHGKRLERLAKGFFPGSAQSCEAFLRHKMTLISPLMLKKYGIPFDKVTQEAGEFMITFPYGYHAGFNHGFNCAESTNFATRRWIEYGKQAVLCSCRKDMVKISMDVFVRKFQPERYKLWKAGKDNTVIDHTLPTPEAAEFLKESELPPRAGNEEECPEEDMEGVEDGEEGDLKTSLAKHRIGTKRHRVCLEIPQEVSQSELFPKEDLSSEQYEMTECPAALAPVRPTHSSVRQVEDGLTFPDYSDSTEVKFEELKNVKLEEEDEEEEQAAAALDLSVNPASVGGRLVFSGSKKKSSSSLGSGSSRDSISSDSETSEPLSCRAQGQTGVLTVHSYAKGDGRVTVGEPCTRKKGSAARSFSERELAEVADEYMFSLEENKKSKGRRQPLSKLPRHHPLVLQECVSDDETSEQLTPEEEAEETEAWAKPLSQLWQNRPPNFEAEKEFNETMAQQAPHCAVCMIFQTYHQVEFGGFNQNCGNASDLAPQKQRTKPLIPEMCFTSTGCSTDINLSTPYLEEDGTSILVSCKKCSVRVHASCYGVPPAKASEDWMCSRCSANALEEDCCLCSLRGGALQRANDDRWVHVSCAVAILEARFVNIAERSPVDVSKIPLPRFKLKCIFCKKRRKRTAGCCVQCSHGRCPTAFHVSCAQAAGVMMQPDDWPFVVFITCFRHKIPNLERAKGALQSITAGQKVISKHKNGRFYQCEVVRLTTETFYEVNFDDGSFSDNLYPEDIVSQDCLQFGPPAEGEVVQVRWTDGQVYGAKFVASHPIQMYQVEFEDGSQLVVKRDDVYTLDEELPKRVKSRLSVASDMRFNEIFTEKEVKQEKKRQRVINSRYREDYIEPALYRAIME
PLK1 PBD inh – qHTS for Inhibitors of PLK1-PDB (polo-like kinase 1 - polo-box domain): Primary Screen. Potency, µM, most hits filed as inhibitors. Plk1 PBD binding of FITC phosphopeptide, fluorescence polarization. 2.8% of 360,000 active. AID 720504, 2013; note: series mostly up to about 57 µM; nearly all actives have a fitted effect of over 65% in size
GCN5L2 inh – qHTS Assay for Inhibitors of GCN5L2; Potency, µM (doses to about 58.9 µM), usual class: inhibitors; AID 504327, 2011; 0.21% of 390,000 active; GCN5L2 HAT assay, ThioGlo1 CoA-SH fluorescence
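ThioGlo1-coupled HAT assay: 20nM GCN5L2, 70uM acetyl-CoA, 75uM H3(1-25) peptide, pH 7.5. Fluorescence read at 340/540nm at start and after 20 min at room temperature.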
Of the large screens only hits and unclear results are named; the others gave an inactive call; ! = not active in a repeat. Compounds with a hit are over-represented: about 7% of the library has one in this group of screens. Unless noted, calls come from the whole dose curve; as a rule, active = well fitted curve in the direction sought with a large enough effect; inconclusive = small, poorly fitted or top-dose-only effect, or another doubt; inactive = no such curve, though single readings can be large; an effect the other way counts as inactive or inconclusive.

CCOC(=O)C1CCCN(Cc2nc(N)nc(Nc3ccccc3)n2)C1 (configuration not stated)	BAZ2B block 35µM, JMJD2A Tudor inh 56µM
Brc1ccc(-c2noc(COc3ccc4c(c3)CCC4)n2)o1	BAZ2B block 56µM
CCSc1ccccc1C(=O)Nc1ccc(-c2nc3ccccc3s2)c(O)c1	none (no result: PI5P4K alpha inh, PLK1 PBD inh)
O=C(O)Cn1nc(-c2ccc(F)cc2)oc1=O	HP1b chromo inh inconclusive, JMJD2A Tudor inh inconclusive, PLK1 PBD inh 23.8µM
O=C(CN1CCCCC1)Nc1ccc(S(=O)(=O)N2CCCCCC2)cc1	none (no result: PI5P4K alpha inh)
C[C@H]1Cn2cnc(C(=O)Nc3cccc(Cl)c3)c2C(=O)N1	none (no result: BAZ2B block, HP1b chromo inh, JMJD2A Tudor inh, GCN5L2 inh)
CCN(CC)S(=O)(=O)c1cccc(C(=O)N/N=C/c2ccccc2OCC(=O)O)c1	BAZ2B block 50.1µM, JMJD2A Tudor inh inconclusive
COc1cc(C(C)=O)ccc1OCc1cn(CC(=O)c2ccc(O)cc2)nn1	PI5P4K alpha inh inconclusive, JMJD2A Tudor inh 22µM, PLK1 PBD inh 24µM (no result: BAZ2B block, GCN5L2 inh)
c1ccc(CNCc2nnc(-c3cc4ccccc4[nH]3)o2)cc1	none (no result: BAZ2B block, HP1b chromo inh, PI5P4K alpha inh, PLK1 PBD inh, GCN5L2 inh)
NC(=S)NN=C1C2CC3CC(C2)CC1C3	PLK1 PBD inh 19µM
Cc1cc(-c2n[nH]c(=S)n2/N=C/c2cc([N+](=O)[O-])ccc2Cl)n[nH]1	BAZ2B block inconclusive, HP1b chromo inh inconclusive, JMJD2A Tudor inh 7.94µM
O=C(CN1CC(=O)Oc2ccccc21)OCC(=O)c1cccc(Br)c1	BAZ2B block 8.91µM, JMJD2A Tudor inh 39.8µM
Cc1sc2ncnc(NCCN3CCOCC3)c2c1C	BAZ2B block 50µM, JMJD2A Tudor inh 1.6µM (no result: PI5P4K alpha inh)
Cc1cccc(-n2nnc3c(=O)n(Cc4ccccn4)cnc32)c1	none (no result: BAZ2B block)
O=C(NCCNC1CCC(c2ccccc2)CC1)c1cccs1 (configuration not stated)	BAZ2B block 50µM, HP1b chromo inh inconclusive, JMJD2A Tudor inh 2.2µM
Cc1ccccc1CS(=O)(=O)c1nnc([C@H](CC(C)C)NC(=O)OC(C)(C)C)o1	PLK1 PBD inh 8.9µM (no result: PI5P4K alpha inh)
O=C1NN(c2ccccc2)C(=O)/C1=C\c1ccccc1	PLK1 PBD inh 8.4µM
COc1cc(/C=C2\C(=O)N(c3cccc(C(=O)O)c3)N=C2C)ccc1OCc1ccccc1	PLK1 PBD inh 1.1µM (no result: BAZ2B block, HP1b chromo inh, JMJD2A Tudor inh, GCN5L2 inh)
COC(=O)CN1CCC(=O)c2ccccc2S1(=O)=O	none (no result: BAZ2B block, PI5P4K alpha inh, PLK1 PBD inh, GCN5L2 inh)
Oc1ccc2ccccc2c1CNc1ccccc1	JMJD2A Tudor inh inconclusive, PLK1 PBD inh 3.4µM (no result: BAZ2B block, GCN5L2 inh)
O=C(NCC(=O)N(c1ccc2c(c1)OCO2)C(C(=O)NC1CCCC1)c1ccncc1)c1ccco1 (configuration not stated)	HP1b chromo inh inconclusive, PI5P4K alpha inh inconclusive, PLK1 PBD inh 2.7µM
CCOC(=O)CNC(=O)CSc1nc(-c2ccc(C)cc2)ns1	none
COc1cccc(-c2c(C(=O)O)cc(O)c3ccc(OC)cc23)c1	none (no result: BAZ2B block, GCN5L2 inh)
CCOC(=O)C(=Cc1ccc(F)cc1)C(=O)OCC	none (no result: HP1b chromo inh, PI5P4K alpha inh, JMJD2A Tudor inh, PLK1 PBD inh)
Cc1ccnc(NC(c2ccccc2)c2ccc3cccnc3c2O)c1 (configuration not stated)	JMJD2A Tudor inh 14.1µM, PLK1 PBD inh inconclusive (no result: BAZ2B block, GCN5L2 inh)
CCCS(=O)(=O)NC(=O)C1(C)CCCN(C(=O)c2sccc2C)C1 (configuration not stated)	none (no result: BAZ2B block, HP1b chromo inh, JMJD2A Tudor inh, GCN5L2 inh)
CC(Sc1nc2cc([N+](=O)[O-])ccc2n1-c1ccc(F)cc1)C(=O)NCc1ccc2c(c1)OCO2 (configuration not stated)	BAZ2B block inconclusive, JMJD2A Tudor inh inconclusive, PLK1 PBD inh inconclusive
Cc1ccc2nc(N3C(=O)C(O)=C(C(=O)c4cc5ccccc5o4)C3c3cccs3)sc2c1 (configuration not stated)	JMJD2A Tudor inh inconclusive, PLK1 PBD inh inconclusive
Cc1cccc(N/C(N)=N/c2nc(CSc3ccc(Cl)cc3)cc(=O)[nH]2)c1	none
Cc1ncc([N+](=O)[O-])n1CC(=O)Nc1ccc(Br)cc1	none
CC(=O)NCCc1c[nH]c2ccc(OCC(O)CNC(C)(C)C)cc12 (configuration not stated)	none
COc1ccc(NCc2ccsc2)cc1	BAZ2B block 18µM, JMJD2A Tudor inh 56µM
C(#Cc1ccccc1)C[N+]1(CC#Cc2ccccc2)CCCCC1	JMJD2A Tudor inh 45µM, PLK1 PBD inh 27µM
CCOc1cc(-c2ccc(OC(=O)c3ccc(C)cc3)c(OC)c2)cc(=O)c2c(C)oc(C)c12	BAZ2B block 40µM, JMJD2A Tudor inh inconclusive (no result: PI5P4K alpha inh, PLK1 PBD inh)
C#CCOc1ccc(/C=C2/C(=O)N(c3ccc(S(N)(=O)=O)cc3)N=C2C)cc1OC	PLK1 PBD inh 1.2µM (no result: BAZ2B block, HP1b chromo inh, JMJD2A Tudor inh, GCN5L2 inh)
CS(=O)(=O)N1CCC[C@@]2(CCN(C(=O)Nc3cccc(F)c3)C2)C1	none (no result: BAZ2B block, HP1b chromo inh, PI5P4K alpha inh, JMJD2A Tudor inh, PLK1 PBD inh)
O=C1CSC(=S)N1/N=C/c1ccc(Cl)c([N+](=O)[O-])c1	BAZ2B block 35µM, GCN5L2 inh inconclusive (no result: HP1b chromo inh, PI5P4K alpha inh, JMJD2A Tudor inh, PLK1 PBD inh)
COc1ccc(NC(=O)c2c(NC(=O)CCC(=O)O)sc(-c3ccccc3)c2C)cc1	PLK1 PBD inh 24µM
CCCOc1ccc(-c2nonc2NC(=O)c2oc3ccc(Cl)cc3c2C)cc1OCCC	none (no result: PI5P4K alpha inh, PLK1 PBD inh)
COc1ccccc1OCc1n[nH]c(=S)n1Cc1ccccc1	JMJD2A Tudor inh 32µM
CC(C)Oc1ccc(C(=O)Nc2nnc(C3=COCCO3)o2)cc1	BAZ2B block inconclusive, JMJD2A Tudor inh inconclusive
